How the values were obtained:
Assay in all cases: PBM binding z-score (relative to random genomic background probes); higher = stronger binding; sequences stand for … in GC…GCGATTGACAGCGTAGAATGAAGG
[1] = test system: FXR:RXRa (NR concentration 270 nM, RXRa partner concentration 90 nM)
Method in brief: (§1)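 Random background probes are the reference for binding z-scores. These scores derive from regression-normalized fluorescence on custom Agilent 4×180K protein-binding microarrays incubated 1 h with ligand-free nuclear receptor dimers. Binding was detected with antibodies against each partner (one per run).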

[2] = test system: LXRa:RXRa (NR concentration 270 nM, RXRa partner concentration 90 nM)
Method in brief: as §1

[3] = test system: LXRa homodimer (NR concentration 270 nM)
Method in brief: as §1

[4] = test system: LXRb:RXRa (NR concentration 270 nM, RXRa partner concentration 90 nM)
Method in brief: as §1

[5] = test system: LXRb homodimer (NR concentration 270 nM)
Method in brief: as §1

[6] = test system: PPARa:RXRa (NR concentration 270 nM, RXRa partner concentration 90 nM)
Method in brief: as §1

[7] = test system: PPARg:RXRa (NR concentration 180 nM, RXRa partner concentration 90 nM)
Method in brief: as §1

[8] = test system: PPARg:RXRa 270nM:90nM, anti-RXR (NR concentration 270 nM, RXRa partner concentration 90 nM)
Method in brief: as §1

[9] = test system: PPARg:RXRa 30nM:10nM, anti-RXR (NR concentration 30 nM, RXRa partner concentration 10 nM)
Method in brief: as §1

[10] = test system: PPARg:RXRa 90nM:30nM, anti-RXR (NR concentration 90 nM, RXRa partner concentration 30 nM)
Method in brief: as §1

[11] = test system: PPARg:RXRa DBDmut IVT, anti-RXR (DBD mutation: RXRa K156A/R161A, NR concentration 270 nM, RXRa partner concentration 90 nM)
Method in brief: as §1

[12] = test system: PPARg:RXRa IVT, anti-PPARg (NR concentration 270 nM, RXRa partner concentration 90 nM)
Method in brief: as §1

[13] = test system: PPARg DBDmut:RXRa IVT, anti-PPARg (DBD mutation: PPARg1 K132A/R137A, NR concentration 270 nM, RXRa partner concentration 90 nM)
Method in brief: as §1

[14] = test system: PPARg DBDmut IVT, anti-PPARg (DBD mutation: PPARg1 K132A/R137A, NR concentration 270 nM)
Method in brief: as §1

[15] = test system: PPARg homodimer (NR concentration 180 nM)
Method in brief: as §1

[16] = test system: PXR:RXRa (NR concentration 270 nM, RXRa partner concentration 90 nM)
Method in brief: as §1

[17] = test system: PXR homodimer (NR concentration 270 nM)
Method in brief: as §1

[18] = test system: RARa:RXR (NR concentration 270 nM, RXRa partner concentration 90 nM)
Method in brief: as §1

[19] = test system: RARa homodimer (NR concentration 270 nM)
Method in brief: as §1

[20] = test system: RARb:RXRa (NR concentration 270 nM, RXRa partner concentration 90 nM)
Method in brief: as §1

Row | Sequence | PBM binding z-score [1] | PBM binding z-score [2] | PBM binding z-score [3] | PBM binding z-score [4] | PBM binding z-score [5] | PBM binding z-score [6] | PBM binding z-score [7] | PBM binding z-score [8] | PBM binding z-score [9] | PBM binding z-score [10] | PBM binding z-score [11] | PBM binding z-score [12] | PBM binding z-score [13] | PBM binding z-score [14] | PBM binding z-score [15] | PBM binding z-score [16] | PBM binding z-score [17] | PBM binding z-score [18] | PBM binding z-score [19] | PBM binding z-score [20]
1 | CCTGCTAGGTCATGGTGAGCTAATCTACAGTATG | 3.57 | 2.37 | -0.17 | 1.56 | -0.467 | 3.41 | 2.55 | 2.76 | 0.872 | 1.78 | 4.15 | 3.71 | 1.17 | 0.341 | 0.897 | 1.14 | -0.321 | 2.29 | -0.0406 | 3.77
2 | GCTGCTAAGTCAACTGATGGTCAGCTAAAGCTCG | -0.765 | -0.562 | -0.539 | -0.754 | -1.04 | -0.555 | -0.342 | -0.538 | -0.793 | -0.507 | -0.284 | -0.667 | -2.15 | -1.17 | -0.917 | -0.575 | -1.21 | -0.177 | -1.24 | 0.174
3 | TCATATAGGTAAACAGGTGAATGTCCGTAAGTTA | 0.832 | 1.18 | 1.02 | 0.963 | 0.0472 | 2.02 | 2.31 | 3.18 | 3.86 | 3.58 | 4.88 | 4.45 | 1.34 | 1.04 | 1.16 | 0.702 | 0.0773 | 1.09 | 0.858 | 0.708
4 | TCTAGCAGCCCAGAGGGTCACTCAAGAGGTACGG | 0.547 | 0.531 | -0.652 | 1.01 | -1.12 | 1.92 | 0.566 | 1.13 | 1.45 | 1.2 | 0.523 | -0.253 | -0.749 | -0.961 | 0.154 | 1.3 | -0.683 | 2.44 | -0.794 | 1.81
5 | CTAACTAGGTCAAAGGTCAAAGTCGAGCCAACCA | 8.53 | 7.32 | 5.19 | 7.21 | 2.96 | 7.74 | 14 | 11.2 | 13.1 | 13.2 | 9.01 | 9.15 | 2.95 | 1.6 | 4.42 | 7.03 | 1.84 | 8.76 | 2.8 | 5.8
6 | CCTGCTAGGGCAATGGTCAGCTAAAGCAGCTCGC | -0.321 | -0.261 | -0.651 | -0.809 | -1.23 | 0.614 | 1.75 | 3.28 | 0.695 | 2.57 | 1.55 | 1.76 | -1.07 | -1.49 | -0.322 | -0.655 | -0.95 | -0.343 | -1.1 | 1.15
7 | GCTGCTAGGTCAAGTGATGGTCAGCTAAAGCTCG | 4.09 | 3.01 | 0.152 | 1.9 | -0.0819 | 3.57 | 2.46 | 3.13 | 0.591 | 2.12 | 4.64 | 4.05 | 0.0181 | -0.582 | 1.55 | 1.43 | -0.69 | 2.5 | -0.171 | 4.11
8 | TCATATAGGTAAACAGGTGAAGGTCCGTAAGTTA | 0.526 | 0.84 | 0.00797 | 0.841 | -0.136 | 2.21 | 2.67 | 3.2 | 4.31 | 3.46 | 4.86 | 4.7 | 1.09 | 0.987 | 1.53 | 0.741 | 0.241 | 0.898 | 0.337 | 0.842
9 | TCTGATAGGTCAGTTGGTCAGCTAACGAGCTGCC | 2.27 | 2.12 | 0.378 | 1.59 | 0.846 | 2.67 | 1.19 | 2.4 | 2.52 | 2.3 | 2.34 | 2.26 | -0.134 | 1.25 | 1.43 | 0.816 | -0.173 | 1.01 | -0.0552 | 3.63
10 | TCGAGTAGGTTTCCAATGGGGCATTCAGCTTTCT | 0.0114 | -0.0745 | -0.502 | 0.0167 | -0.0602 | -0.255 | -0.735 | 0.178 | 0.836 | 0.304 | 1.53 | 0.378 | -1.11 | -0.734 | -1.12 | -0.503 | -1.03 | -0.636 | -1.26 | -0.326
11 | ATCGAAAGGTCGTGAGGTGAGGATACAGAAAGGC | 5.69 | 4.09 | 0.323 | 3.37 | 0.581 | 5.08 | 4.41 | 4.73 | 1.86 | 3.51 | 0.406 | 2.89 | 1.55 | 0.615 | 2.28 | 3.3 | 0.684 | 4.61 | 1.12 | 4.13
12 | ACTAGCAGGCCAAGGGTCACTAAAGATTAGTCCG | 2.25 | 3.51 | -0.00755 | 2.66 | -0.174 | 4.34 | 8.06 | 7.21 | 6.64 | 7.61 | 1.3 | 3.86 | 0.0188 | -0.44 | 2 | 3 | -0.139 | 3.97 | 0.15 | 3.42
13 | ACTAGCAGGCCAAGGGTCTCTCAAGATTAGTCCG | -1.54 | -0.539 | -0.698 | -0.703 | -1.05 | 0.948 | 2.49 | 4.52 | 2.15 | 4.55 | 0.281 | 1.01 | -1.04 | -0.76 | -0.604 | -0.568 | -0.576 | -0.307 | -1.21 | 0.516
14 | GCTGCTAGGTCAGGTTGGTCACCTAACGGGTACG | 1.01 | 0.907 | -0.299 | 0.43 | -0.281 | 1.56 | 0.627 | 1.15 | -0.264 | 0.22 | 2.48 | 2.8 | -1.27 | -1.36 | 0.888 | 0.48 | -0.213 | 1.27 | 0.0555 | 3.39
15 | CCTATTAGTTGATCATAAGGGCAACCGAAGCTCG | 0.383 | 0.258 | 0.608 | 0.291 | 0.94 | 0.433 | 0.394 | 0.295 | 0.0236 | 0.185 | 0.357 | 0.623 | 0.203 | 0.605 | 1.64 | 0.491 | 0.836 | 0.442 | 1.25 | 1.23
16 | ATCTCTAGGCAAAGTTCAGTGAAAGATCGATAGA | 0.723 | 1.38 | 0.839 | 0.819 | 0.16 | 1.95 | 2.49 | 3.78 | 1.93 | 3.67 | 0.488 | 0.697 | 0.713 | 0.549 | 0.889 | 1.8 | 1.43 | 1.02 | 0.783 | 2.54
17 | TCGAGTGGGTTAGTCGGGGCATTCAGCCAACATA | 0.26 | 0.197 | 0.0739 | 0.985 | -0.295 | 0.659 | -0.439 | 0.869 | 0.979 | 0.719 | 1.67 | 1.4 | 0.134 | -0.527 | 0.359 | 0.291 | 0.241 | 0.255 | 0.0202 | 0.514
18 | ATATGTAGGTTATCGCGTCATTCAGTTTGCGCAT | 0.694 | 1.01 | 0.372 | 1.1 | 0.647 | 3.31 | 3.86 | 3.94 | 1.41 | 3.08 | 7.52 | 6.92 | 1.88 | 2.41 | 0.975 | 0.655 | 0.292 | 0.918 | 0.606 | 0.976
19 | ACTAGCAGGCCCAGTTTGGGTCACTCAAACAAAG | -0.0555 | -0.448 | -0.417 | 0.4 | -0.861 | 0.93 | -0.337 | 0.0503 | -0.523 | -0.144 | -0.917 | 0.48 | -1.4 | -0.708 | -0.457 | 0.133 | -0.753 | 0.833 | -0.613 | 0.828

— the supplement of paper PMC6555819
